Screens as filed in PubChem.
HSF1 inh: HSF1 inhibitors in luciferase reporter cells, primary screen, cell-based, NIH3T3, luminescence | NIH3T3-HGL HSE-luciferase, MG132-induced, luminescence 8 h; active compounds read low | 300,000 tested, 0.77% active | activity change, negative = inhibition, % at 7.5 µM (by protocol);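 active = more than half of replicate wells show activity change below -50%, luminescence cut by over half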;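 note: luciferase reports HSF-1 transcriptional activity via heat shock element; 0% = median of DMSO wells and -100% = zero luminescence signal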
DAX1 inh: DAX1 (NR0B1) inhibitors, primary screen, cell-based, HEK293, Gal4-DAX1, luciferase luminescence | Nuclear receptor subfamily 0 group B member 1 (Homo sapiens), P51843 | HEK293 Gal4-DAX1 luciferase reporter | inhibition, % at 6.75 µM | 340,000 tested, 0.99% active | AID 504766, 2011;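 active = inhibition above the mean over all tested compounds plus 3 SD, cut at about 4.2% in these data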;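 note: 0% = DAX1-transfected cells with DMSO and 100% = empty-vector control cells with DMSO; inhibition shows as a rise in luminescence from relieved DAX1 repression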
FXN GAA850 act: FXN promoter activators, primary screen, cell-based, luciferase luminescence, HEK293 lucGAA850; HEK293 lucGAA850 FXN promoter luciferase reporter, 24 h; percent of 10 µM SAHA response; activation, % at 6 µM; 360,000 tested, 0.56% active;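 active = activation above the average of all compounds screened plus 3 SD, cutoff fixed separately per campaign, cut at about 7.5% in these data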;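 note: 0% = DMSO wells and 100% = 10 µM SAHA wells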
AHR act: AHR activators, primary screen, cell-based, luminescence, luciferase reporter, human; Aryl hydrocarbon receptor (Homo sapiens), P35869; AID 2796, 2010; 320,000 tested, 2.5% active; AHR-responsive luciferase reporter cells; activation, % at 5 µM; in the data active = activation above about 47%;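 note: 0% = vehicle wells and 100% = reference agonist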
Target sequence (P35869 whole entry, looked up): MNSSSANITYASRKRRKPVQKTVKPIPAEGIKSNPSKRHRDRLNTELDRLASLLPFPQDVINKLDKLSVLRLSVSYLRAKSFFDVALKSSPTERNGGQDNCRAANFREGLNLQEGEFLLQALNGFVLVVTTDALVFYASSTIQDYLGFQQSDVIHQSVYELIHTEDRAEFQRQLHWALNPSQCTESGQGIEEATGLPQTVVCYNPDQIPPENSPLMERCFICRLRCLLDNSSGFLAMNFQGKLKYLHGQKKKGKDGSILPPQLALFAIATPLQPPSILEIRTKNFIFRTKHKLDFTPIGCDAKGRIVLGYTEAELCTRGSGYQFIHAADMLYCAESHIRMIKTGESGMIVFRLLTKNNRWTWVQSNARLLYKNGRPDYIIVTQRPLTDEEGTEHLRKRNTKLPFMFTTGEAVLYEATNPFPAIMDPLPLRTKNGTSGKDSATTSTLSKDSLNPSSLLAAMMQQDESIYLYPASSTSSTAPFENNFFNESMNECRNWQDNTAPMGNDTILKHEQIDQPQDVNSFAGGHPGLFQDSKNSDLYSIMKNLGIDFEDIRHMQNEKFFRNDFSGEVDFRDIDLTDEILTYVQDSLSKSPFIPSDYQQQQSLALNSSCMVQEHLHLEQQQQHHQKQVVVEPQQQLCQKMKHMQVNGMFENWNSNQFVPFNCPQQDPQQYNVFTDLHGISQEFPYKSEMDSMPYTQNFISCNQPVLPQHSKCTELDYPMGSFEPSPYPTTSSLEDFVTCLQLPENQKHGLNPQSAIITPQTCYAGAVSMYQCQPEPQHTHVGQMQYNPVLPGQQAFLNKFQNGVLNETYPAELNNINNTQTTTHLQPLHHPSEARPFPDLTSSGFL
HSF-1 act: HSF-1 activators, primary screen, NIH3T3-HGL cells, MG132 stress, luminescence, single point | NIH3T3-HGL HSF-1 luciferase reporter, 8 h; 100% = twice DMSO control signal | activation, % at 9 µM | 300,000 tested, 1.7% active;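 active = mean replicate activation of at least 50% with a set share of replicates each reaching 50%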;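 note: 0% = median of the neutral control wells and 100% = twice that signal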
Numbers without * were called inactive; / = no result given; ! = not confirmed by another sample. Compounds with a hit are over-represented: about 5.4% of the library has one in this group of screens.

SMILES | HSF1 inh | DAX1 inh | FXN GAA850 act | AHR act | HSF-1 act
Cc1oc(-c2ccccc2Cl)nc1CN1C(=O)CN=C(c2ccccc2)c2ccccc21 | 59.5 | -0.5 | -3.3 | -5.4 | 94.6*
COc1cccc(OCc2cc(C(=O)N3C[C@H]4C[C@@H](C3)c3cccc(=O)n3C4)no2)c1 | 42.5 | 3.3 | 5.6 | / | 73.0*
COc1c(O)cc2c(c1OC)-c1ccc(SC)c(=O)cc1C(NC(C)=O)CC2 (centres undefined) | / | / | -0.2 | / | /
Fc1ccc(CN2CCN(c3ccc(Cl)cc3)CC2)cc1 | 0.6 | -2.0 | 1.1 | 1.3 | -19.4
O=C(Cn1nc(-c2ccc(Cl)cc2)ccc1=O)N1CCC2(CC1)OCCO2 | -3.2 | 4.4* | 0.1 | 3.0 | -6.7
Cc1c(C(=O)O)cc(-c2ccccc2)n1Cc1ccccc1 | 0.2 | 0.6 | 1.6 | 2.4 | 13.2
CC12CCC3C(CCC4(O)CC(O)CCC34C=NO)C1(O)CCC2C1=COC(=O)C1 (centres undefined) | / | -6.2 | -14.4 | / | /
CC(C)(C)NC(=O)NC(=O)CN1CC=C(c2ccccc2)CC1 | 12.3 | -0.4 | -3.8 | 3.1 | 60.8*
Cc1ccc(Cn2cc(C=O)c(-c3ccc(F)cc3)n2)cc1 | 21.3 | -0.1 | 2.6 | 7.7 | 57.5*
COC(=O)[C@]12OC[C@]34C([C@@H](O)[C@@H]1O)[C@]1(C)CC(=O)C(O)=C(C)[C@@H]1C[C@H]3OC(=O)[C@H](O)[C@@H]24 (some centres undefined) | -68.9* | -5.9 | -6.2 | -5.9 | -73.8
CCOC(=O)CNC(=O)N1Cc2ccccc2-n2nncc2C1 | / | 0.3 | -0.8 | / | /
CCC1CN1P(=O)(N1CCCC1)N1CC1CC (centres undefined) | / | -0.5 | -0.7 | / | /
Cc1ccc(-c2nn(Cc3ccccc3)cc2C=O)cc1 | 44.4 | 1.7 | 5.6 | 34.8 | 53.3*
Cc1c2ccncc2c(C)c2c1[nH]c1ccccc12 | 25.3 | -1.7 | 3.2 | 66.7* | 41.9
CCCCn1c(C)c(C(=O)OCC)c2c(CN3CCOCC3)c(O)ccc21 | 56.2 | -0.6 | -1.4 | 16.7 | 72.3*
CC(C)CN1Cc2ccccc2-n2nncc2C1 | / | 1.7 | -0.8 | / | /
CC1CC(C)OP(=O)(OCCC#N)O1 (centres undefined) | / | 1.2 | -0.6 | / | /
COc1ccc2c(C)c(CCC(=O)N3C[C@H]4C[C@@H](C3)c3cccc(=O)n3C4)c(=O)oc2c1 | -4.6 | 5.7* | -1.6 | 0.7 | -5.7
O=C(c1ccc2c(c1)OCO2)N1CCC2(CC1)OCCO2 | -68.1* | -0.6 | 1.8 | 2.0 | -76.4
C[C@]12CC[C@@H](O)CC1=CC(=O)C1C2CC[C@]2(C)C(=O)[C@H](O)CC12 (some centres undefined) | / | -0.3 | -1.5 | / | /
Cc1ccc(C(=O)N2CC2C)cc1 (centres undefined) | / | -0.6 | -0.5 | / | /
CC1CN=C(Nc2ccccc2)S1 (centres undefined) | 7.5 | 0.7 | 0.4 | 0.2 | 52.4*
O=[N+]([O-])c1ccc(N2CCOCC2)c2c1no[n+]2[O-] | / | -5.9 | -14.3 | / | /
OC1/C(=C/c2ccccc2C(F)(F)F)N2CCC1CC2 (centres undefined) | -77.9* | 2.0 | -0.1 | 9.4 | -81.8
Cc1nc2cc(C(=O)N3CCC4(CC3)OCCO4)ccc2n1-c1ccc(Br)cc1 | -6.6 | -1.3 | 0.7 | 55.7* | 2.9
SMILES | HSF1 inh | DAX1 inh | FXN GAA850 act | AHR act | HSF-1 act
C=CCn1c(O)c(C(CC)=Nc2ccc3c(c2)CCC3)c(=O)[nH]c1=O | 30.2 | 0.5 | 2.4 | 7.7 | 74.0*
OC12CCCCC1C(c1ccccc1)NCC2 (centres undefined) | -8.3 | 4.3* | 0.0 | 0.7 | -9.4
S=P(NCCSCc1ccccc1)(N1CC1)N1CC1 | / | -1.2 | 1.2 | / | /
Cc1ccc(-c2nn(Cc3ccccc3)cc2C(=O)O)cc1 | -6.0 | 5.3* | 2.0 | 9.1 | 4.9
COc1ccc(OC)c(N2C(=O)NC(=O)/C(=C\c3ccc([N+](=O)[O-])s3)C2=O)c1 | -62.8* | -1.3 | 1.7 | 1.5 | -70.0
CC12CCC(O)CC1CCC1C2CCC2(C)C(C(=O)CO)CCC12 (centres undefined) | / | / | 1.8 | / | /
NN=C(N)N | / | 1.2 | 0.5 | 53.3* | /
O=C(O)CCCc1ccc(N(CCCl)CCCl)cc1 | -6.9 | -0.1 | -0.2 | -3.6 | 2.1
CCOP(=O)(C#Cc1ccccc1)C(O)c1ccc(Br)cc1 (centres undefined) | 10.4 | 4.6* | -1.0 | 3.3 | 35.1
COc1ccc(NC(=S)NC(NC(=O)CF)C(Cl)(Cl)Cl)cc1[N+](=O)[O-] (centres undefined) | -2.3 | 4.6* | 0.2 | -1.1 | -4.9
CC(=O)O[C@@H]1/C=C/[C@](C)(O)C[C@@H](C)C/C=C/[C@H]2[C@H](O)[C@@](C)(O)[C@@H](C)[C@H]3[C@H](Cc4ccccc4)NC(=O)[C@@]312 | 4.3 | / | 0.0 | -1.3 | 4.3
O=c1[nH]c(=O)n(CC2CCCO2)c(O)c1/C=C1\C=Nc2ccccc21 (centres undefined) | 2.9 | 5.4*! | -0.1 | 11.3 | -12.5
O=C1CC23c4ccccc4N4C(=O)CC5OCC=C6CN1C2CC6C5C43 (centres undefined) | 2.9 | 0.0 | -1.5 | / | 2.9
Cc1ccc(C2NC(=S)NC(c3ccc(C)cc3)C23C(=O)NC(=O)NC3=O)cc1 (centres undefined) | 0.7 | 4.3* | -2.3 | -2.4 | 14.6
C[C@]12CCC3C(CC[C@@H]4C[C@@H](O)CC[C@]34C)C1CC[C@@H]2O (some centres undefined) | / | -0.5 | 0.5 | / | /
COc1ccc2c(CN3CC=C(c4ccccc4)CC3)cc(=O)oc2c1 | -3.6 | -1.6 | -1.3 | 1.3 | 4.4
COc1ccc(C2=CC(c3ccc(OC)c(OC)c3)c3c(c4ccccc4oc3=O)O2)cc1OC (centres undefined) | -56.0* | -2.5 | -1.4 | 3.8 | -64.1
O=C1Nc2ccccc2Oc2ccccc21 | / | -0.5 | 1.3 | / | /
COc1ccc(OC)c(C(c2c(O)c3ccccc3oc2=O)c2c(C)n(C)n(-c3ccccc3)c2=O)c1 (centres undefined) | 1.8 | 6.6* | -1.1 | -1.5 | -8.2
COP(=O)(C#Cc1ccccc1)C(O)c1ccc(Br)cc1 (centres undefined) | 5.2 | 1.1 | 1.0 | -0.5 | 19.4
Cc1ccc(CN2CCC3CCC(C3)C2)c(O)c1 (centres undefined) | / | -0.3 | 0.7 | / | /
COC(=O)C1=C(C(=O)OC)C2OC1c1cc3ccccc3cc12 | 58.9* | -1.9 | -6.8 | / | 58.9*
Cc1cccc(-n2c(O)c(/C=C3/C(c4ccccc4)=Nc4ccccc43)c(=O)[nH]c2=O)c1 | -2.1 | -1.8 | 5.0 | 76.4* | 5.0
CCOc1cccc(C2NCc3ccccc3-n3cccc32)c1O (centres undefined) | 79.8 | 0.3 | 0.8 | 16.8 | 92.6*
